Activity calls are given as the source filed them.
Assays:
Albumin (Bos taurus) = Albumin (Bos taurus) (UniProt P02769); test: bovine serum albumin binders on microarray, profiling panel, artefact control for SMM control protein annotation, biochemical, small-molecule microarray, Alexa647 label, 635/667 nm fluorescence (AID 1118); settings: BSA-A647 binding, fluorescence 635 nm, higher = more signal;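 also: score merges 667 nm emission intensity and signal-to-noise per printed compound spot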
[1] = small-molecule microarray binders of probe aXIP, primary screen, biochemical, NeuroSMM set, 635/667 nm fluorescence (AID 1119); settings: higher = more signal, called active from +8 up or from −8 down;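 also: probe is the protein aXip251-270 applied at 1 µg/mL to compound-printed slides; binding of probe to printed compounds measured as 667 nm fluorescence plus signal to noise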
[2] = small-molecule binders of probe aNOTCH3, primary screen, biochemical, small-molecule microarray, 635/667 nm fluorescence (AID 1120); settings: higher = more signal;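 also: probe is a biotin-tagged antibody raised against NOTCH3 rather than NOTCH3 protein; score merges spot fluorescence near 667 nm with spot signal to noise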
[3] = small-molecule binders of probe aNOTCH2, primary screen, biochemical, small-molecule microarray, 635/667 nm fluorescence (AID 1121); settings: higher = more signal;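 also: score merges feature fluorescence read at 667 nm with its signal to noise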
[4] = target: Carbonic anhydrase 2 (Homo sapiens) (UniProt P00918); test: CAII small-molecule binders, profiling panel, biochemical, small-molecule microarray, Alexa647-labelled CAII (AID 1122); settings: CAII-A647 binding fluorescence, higher = more signal
[5] = COS7 lysate on small-molecule microarray, probe aHis, 635 nm (AID 1123); settings: COS7 cell lysate, fluorescence, higher = more signal;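 also: z-score combines 667nm fluorescence intensity with signal-to-noise per printed compound spot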
[6] = compound binding in COS7 lysate, probe aLAP1, primary screen, cell lysate, small-molecule microarray (AID 1124); settings: probe aLAP1, fluorescence, higher = more signal;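 also: lysate comes from COS7 cells expressing LAP1 and is applied at 0.3 µg/mL; score merges spot fluorescence near 667 nm with signal-to-noise over triplicate slides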
Sam68 (KHDRBS1) = test: Sam68 small-molecule binders, primary screen, biochemical, small-molecule microarray, 635 nm fluorescence (AID 1125); settings: small-molecule microarray binding, higher = more signal;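 also: score merges 667 nm channel intensity with signal to noise over triplicate slides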
[7] = test system: Chordin-like protein 2 (CHRDL2); test: CHRDL2 small-molecule binders, primary screen, biochemical, small-molecule microarray, 635 nm fluorescence (AID 1126); settings: small-molecule microarray binding, fluorescence 635 nm; higher = more signal;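 also: printed compound slides probed with Chrdl2 protein at 4 µg/mL for 1 h at 4 C; score merges 667 nm emission intensity with signal to noise over three replicate slides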
[8] = target: Concanavalin-A (Canavalia ensiformis) (UniProt P02866); test: ConA small-molecule binders, primary screen, artefact control for SMM control protein annotation, biochemical, small-molecule microarray, Alexa647 label, 635 nm (AID 1127); settings: ConA-A647 binding fluorescence, higher = more signal;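 also: z combines 667 nm emission intensity with signal-to-noise across three replicate slides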
[9] = anti-His antibody binders, primary screen, artefact control for SMM control protein annotation, biochemical, small-molecule microarray, 635 nm fluorescence (AID 1128); settings: anti-His Alexa647 antibody binding, higher = more signal;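 also: score merges feature fluorescence with signal-to-noise for each printed compound spot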
[10] = test system: Human papillomavirus type 1a E7 protein (residues 1-88); test: HPV1a E7 small-molecule binders, primary screen, biochemical, small-molecule microarray, residues 1-88, 635 nm (AID 1129); settings: small-molecule microarray binding, fluorescence 635 nm; higher = more signal
[11] = target: Focal adhesion kinase 1 (Homo sapiens) (UniProt Q05397); test: small-molecule microarray binders of FAK, primary screen, biochemical, 635/667 nm fluorescence, BSA, DTT (AID 1130); settings: PTK2 binding, 635 nm fluorescence, higher = more signal;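 also: composite of spot emission at 667 nm and signal to noise over triplicate slides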
[12] = test system: Fibrinogen (Alexa647-labelled); test: fibrinogen binders on compound microarrays, profiling panel, artefact control for SMM control-protein annotation, biochemical, small-molecule microarray, 635/667 nm fluorescence (AID 1131); settings: fibrinogen-A647 binding fluorescence, higher = more signal;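 also: z-score merges 667 nm fluorescence with per-spot signal-to-noise over triplicate slides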
[13] = target: Follistatin (Homo sapiens) (UniProt P19883); test: follistatin binders on small-molecule microarrays, primary screen, biochemical, small-molecule microarray, 635/667 nm fluorescence (AID 1132); settings: FST binding, 635 nm fluorescence, higher = more signal
[14] = target: Fibroblast growth factor 2 (Homo sapiens) (UniProt P09038); test: FGF2 binders on small-molecule microarrays, primary screen, biochemical, small-molecule microarray, 635/667 nm fluorescence (AID 1133); settings: small-molecule microarray binding, FGF2, fluorescence 635/667; higher = more signal
[15] = mitochondrial membrane potential change in A549 cells, profiling panel, cell-based, JC-1 fluorescence, basal, 24 h, 100 nL (AID 1138); settings: higher = more signal;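 also: A549 lung adenocarcinoma cells under basal conditions with no added stimulus; test concentration not given here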
Lefty1 = Lefty1 binders on small-molecule microarrays, primary screen, biochemical, small-molecule microarray, 635/667 nm fluorescence (AID 1139); settings: small-molecule microarray binding, fluorescence 635/667; higher = more signal
[16] = test system: wheat germ agglutinin (Triticum aestivum), Alexa647-labelled; test: wheat germ agglutinin binders on compound microarrays, profiling panel, artefact control for SMM control-protein annotation, biochemical, small-molecule microarray, 635/667 nm fluorescence (AID 1140); settings: WGA-A647 binding, 635 nm fluorescence, higher = more signal;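 also: score merges 667 nm feature emission with signal to noise over triplicate slides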
[17] = target: Luciferin 4-monooxygenase (Photinus pyralis) (UniProt P08659); test: firefly luciferase enzyme inhibitors, primary screen, biochemical, luminescence, purified enzyme, 2006 set (AID 1141); settings: SteadyGlo luminescence, 30 min, higher = more signal, called active from +8 up or from −8 down;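 also: cell-free assay with purified firefly luciferase at 100 ng per well in PBS; test concentration not given here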
Chain of Luciferin 4-monooxygenase (Photinus pyralis) (P08659 whole entry, looked up): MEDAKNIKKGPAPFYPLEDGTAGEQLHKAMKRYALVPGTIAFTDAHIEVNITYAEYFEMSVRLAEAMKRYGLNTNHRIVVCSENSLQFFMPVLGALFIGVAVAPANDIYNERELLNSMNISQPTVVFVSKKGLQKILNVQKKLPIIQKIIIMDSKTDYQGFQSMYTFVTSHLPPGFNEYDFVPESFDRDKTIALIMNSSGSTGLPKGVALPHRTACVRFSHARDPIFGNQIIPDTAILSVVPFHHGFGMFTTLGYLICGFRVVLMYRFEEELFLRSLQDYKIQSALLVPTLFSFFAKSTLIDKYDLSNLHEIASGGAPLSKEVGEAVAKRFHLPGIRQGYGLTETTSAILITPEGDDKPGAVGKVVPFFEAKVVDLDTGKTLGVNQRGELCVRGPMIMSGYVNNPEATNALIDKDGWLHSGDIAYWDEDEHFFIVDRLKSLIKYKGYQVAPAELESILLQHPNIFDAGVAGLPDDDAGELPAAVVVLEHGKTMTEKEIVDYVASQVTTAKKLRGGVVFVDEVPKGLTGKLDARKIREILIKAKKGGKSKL

Chain of Concanavalin-A (Canavalia ensiformis) (P02866 whole entry, looked up): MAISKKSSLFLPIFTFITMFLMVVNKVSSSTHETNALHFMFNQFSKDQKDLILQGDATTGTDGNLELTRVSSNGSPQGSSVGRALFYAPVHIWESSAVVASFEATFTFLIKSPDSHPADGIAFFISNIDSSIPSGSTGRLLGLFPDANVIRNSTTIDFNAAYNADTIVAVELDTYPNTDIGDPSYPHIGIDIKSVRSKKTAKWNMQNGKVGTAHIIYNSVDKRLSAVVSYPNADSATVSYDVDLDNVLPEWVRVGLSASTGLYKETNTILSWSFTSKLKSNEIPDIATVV
Chain of Fibroblast growth factor 2 (Homo sapiens) (P09038 whole entry, looked up): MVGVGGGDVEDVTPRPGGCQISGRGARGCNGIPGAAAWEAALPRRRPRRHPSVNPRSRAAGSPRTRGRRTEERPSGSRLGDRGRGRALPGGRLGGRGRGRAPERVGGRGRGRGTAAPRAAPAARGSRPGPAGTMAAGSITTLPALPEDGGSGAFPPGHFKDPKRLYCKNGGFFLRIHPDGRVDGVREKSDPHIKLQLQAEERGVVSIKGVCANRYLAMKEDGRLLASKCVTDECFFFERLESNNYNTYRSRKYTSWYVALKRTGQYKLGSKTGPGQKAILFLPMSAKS
Chain of Albumin (Bos taurus) (P02769 whole entry, looked up): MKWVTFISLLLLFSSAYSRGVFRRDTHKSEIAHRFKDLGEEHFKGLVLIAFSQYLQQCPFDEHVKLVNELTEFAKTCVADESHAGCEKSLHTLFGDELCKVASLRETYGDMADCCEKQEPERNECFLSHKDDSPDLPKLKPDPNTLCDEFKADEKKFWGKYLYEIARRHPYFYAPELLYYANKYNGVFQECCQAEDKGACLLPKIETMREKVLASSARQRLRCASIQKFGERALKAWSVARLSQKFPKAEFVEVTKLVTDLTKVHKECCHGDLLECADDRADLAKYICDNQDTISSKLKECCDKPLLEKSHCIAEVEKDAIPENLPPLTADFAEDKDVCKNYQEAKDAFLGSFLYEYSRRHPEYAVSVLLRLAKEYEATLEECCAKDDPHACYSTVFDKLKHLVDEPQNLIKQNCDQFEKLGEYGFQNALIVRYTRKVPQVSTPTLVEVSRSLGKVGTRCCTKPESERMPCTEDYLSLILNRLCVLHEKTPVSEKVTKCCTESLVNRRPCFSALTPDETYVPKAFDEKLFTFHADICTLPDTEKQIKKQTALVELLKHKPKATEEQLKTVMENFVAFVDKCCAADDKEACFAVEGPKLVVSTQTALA
Chain of Focal adhesion kinase 1 (Homo sapiens) (Q05397 whole entry, looked up): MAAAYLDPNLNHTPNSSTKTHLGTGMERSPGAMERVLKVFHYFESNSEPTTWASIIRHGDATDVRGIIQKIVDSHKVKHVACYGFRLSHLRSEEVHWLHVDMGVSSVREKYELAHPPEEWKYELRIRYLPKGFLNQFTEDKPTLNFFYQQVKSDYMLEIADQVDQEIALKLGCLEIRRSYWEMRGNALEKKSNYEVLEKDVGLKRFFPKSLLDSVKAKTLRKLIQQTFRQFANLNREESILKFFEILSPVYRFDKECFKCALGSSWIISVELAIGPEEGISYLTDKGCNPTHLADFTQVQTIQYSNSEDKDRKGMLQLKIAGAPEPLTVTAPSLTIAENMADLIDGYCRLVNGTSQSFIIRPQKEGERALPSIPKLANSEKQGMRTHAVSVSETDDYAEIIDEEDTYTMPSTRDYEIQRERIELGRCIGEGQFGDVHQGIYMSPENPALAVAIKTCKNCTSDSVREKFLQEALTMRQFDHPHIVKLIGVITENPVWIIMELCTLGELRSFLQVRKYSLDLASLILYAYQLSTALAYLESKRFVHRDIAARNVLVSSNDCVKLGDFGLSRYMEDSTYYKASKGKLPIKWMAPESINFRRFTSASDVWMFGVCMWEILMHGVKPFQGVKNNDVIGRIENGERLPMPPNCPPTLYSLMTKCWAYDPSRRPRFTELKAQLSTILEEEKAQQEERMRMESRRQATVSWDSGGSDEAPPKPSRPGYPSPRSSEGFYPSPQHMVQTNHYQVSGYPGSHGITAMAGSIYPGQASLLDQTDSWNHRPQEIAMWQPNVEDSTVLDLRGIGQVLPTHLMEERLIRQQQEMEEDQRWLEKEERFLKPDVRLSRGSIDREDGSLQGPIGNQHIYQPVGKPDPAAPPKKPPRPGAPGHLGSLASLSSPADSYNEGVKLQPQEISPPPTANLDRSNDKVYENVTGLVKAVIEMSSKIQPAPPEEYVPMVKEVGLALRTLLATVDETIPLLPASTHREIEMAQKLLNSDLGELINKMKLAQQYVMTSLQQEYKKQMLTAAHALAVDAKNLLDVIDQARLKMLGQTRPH
Chain of Follistatin (Homo sapiens) (P19883 whole entry, looked up): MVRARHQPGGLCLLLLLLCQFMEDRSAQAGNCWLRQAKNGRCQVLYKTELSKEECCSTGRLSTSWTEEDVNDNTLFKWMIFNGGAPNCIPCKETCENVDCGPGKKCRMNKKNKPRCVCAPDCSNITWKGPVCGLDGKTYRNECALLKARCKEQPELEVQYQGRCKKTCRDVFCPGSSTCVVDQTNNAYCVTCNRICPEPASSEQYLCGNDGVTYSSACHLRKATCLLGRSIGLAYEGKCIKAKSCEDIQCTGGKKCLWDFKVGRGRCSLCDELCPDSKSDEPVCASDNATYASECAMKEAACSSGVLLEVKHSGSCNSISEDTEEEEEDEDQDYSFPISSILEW

SMILES | composite z-score (Albumin (Bos taurus)) | composite Z-score [1] | composite z-score [2] | composite z-score [3] | composite z-score [4] | composite z-score [5] | composite z-score [6] | composite z-score (Sam68 (KHDRBS1)) | composite z-score [7] | composite z-score [8] | composite z-score [9] | composite z-score [10] | composite z-score [11] | composite z-score [12] | composite z-score [13] | composite z-score [14] | z-score [15] | composite z-score (Lefty1) | composite z-score [16] | z-score [17]
CN(C)C(=O)[C@]1(CCS(=O)(=O)c2ccccc2)N=C(c2ccc(OCCCO)cc2)O[C@@H]1c1ccccc1CN=[N+]=[N-] | 0.955 | 0.581 (inactive) | 0.0743 | 0.139 | 0.73 | 2.78 | 0.766 | 1.3 | -0.109 | 1.17 | 2.64 | 1.26 | 1.08 | 0.994 | 0.983 | 1.45 | -0.381 | -0.421 | 0.774 | -0.345 (inactive)
C=CCNC(=O)[C@@H]1[C@H]2C(=O)O[C@H](c3ccccc3)[C@H](c3ccccc3)N2[C@H](c2ccc(OCCO)cc2)[C@@]12C(=O)N(C(=O)OCCOC)c1ccccc12 | 0.258 | 1.01 (inactive) | -0.0362 | -0.0432 | 0.589 | 2.37 | 0.67 | 1.29 | 0.389 | 1.03 | 1.25 | 1.19 | 0.986 | 0.61 | 1.29 | 1.26 | 1.11 | 0.581 | 0.539 | 0.36 (inactive)
C=C(COC)/C(=C/C[C@@H](OC(C)=O)c1cccc(OCCO)c1)c1cnc2ccccc2c1 | 0.238 | -0.365 (inactive) | 0.0916 | -0.084 | 0.98 | 1.12 | 0.0842 | 0.965 | 1.42 | 0.877 | 0.309 | 0.75 | -0.012 | -0.657 | 1.42 | 1.2 | 0.031 | 1.24 | 1.04 | -1.11 (inactive)
CC(C)[Si]1(C(C)C)OCc2cc(-c3ccc(-c4ccc(Cl)c(Cl)c4)o3)nc(-c3ccc(Oc4ccccc4)cc3)c21 | -0.753 | -1.23 (inactive) | -0.292 | -0.197 | -0.554 | -0.558 | -0.397 | -1.08 | -1.24 | -1.08 | -0.768 | -1.88 | -0.0554 | -1.02 | -1.21 | -1.57 | 0.229 | -1.34 | -0.0312 | 0.586 (inactive)
Cc1ccc(S[C@]2(C(=O)NC(C)C)CC(=O)N(Cc3ccccc3)[C@@H]2c2ccc(CO)cc2)cc1 | 0.161 | 0.339 (inactive) | -0.333 | -0.0451 | 0.445 | -0.0367 | -0.915 | -0.76 | -1.31 | -1.06 | 0.0893 | -0.161 | 0.274 | -1.36 | -1.15 | -1.36 | 0.649 | -1.06 | 0.704 | 0.262 (inactive)
COCCCNC(=O)[C@]1(Cc2ccccc2N=[N+]=[N-])N=C(c2ccc(OCCCO)cc2)O[C@@H]1c1ccccc1 | 0.894 | 0.522 (inactive) | 0.619 | 0.308 | 0.304 | 2.85 | 0.536 | 1.3 | -0.586 | 1.11 | 2.96 | 1.24 | 1.05 | 0.977 | 1.25 | 0.94 | 2.2 | -0.252 | 1.3 | -1.9 (inactive)
CCCCC(=C=CC[C@@H](O)c1ccc(OCCO)cc1)CCO | 0.543 | 0.742 (inactive) | -0.0947 | -0.12 | 0.755 | 1.46 | 0.145 | 0.118 | -0.346 | -0.321 | 1.83 | 0.407 | 0.814 | 0.0258 | 0.66 | 0.329 | 1.57 | 0.452 | 1.16 | -1.91 (inactive)
C=C(COC)C(=O)CC[C@@H](OC(=O)c1ccccc1-c1ccccc1C(=O)O)c1ccccc1OCCO | -0.597 | 0.49 (inactive) | -0.122 | -0.0174 | 0.531 | -0.381 | 1.67 | 0.448 | 0.538 | 0.0185 | 0.116 | 1.15 | -0.267 | 0.599 | 1.29 | 1.64 | -0.0562 | 0.922 | -0.272 | -6.94 (inactive)
COc1cc(Cc2cc3c(c(CCc4ccccc4)n2)[Si](C(C)C)(C(C)C)O[C@H]3c2ccccc2)cc(OC)c1OC | -0.405 | -0.0849 (inactive) | -0.15 | -0.181 | -0.128 | -0.178 | -0.177 | -0.361 | 0.06 | 0.562 | -0.133 | -1.36 | -0.114 | 0.0047 | 0.214 | -0.392 | -1.64 | -0.261 | -0.192 | -0.0946 (inactive)
COc1cccc(C)c1NC(=O)O[C@H]1[C@H](OC(=O)Nc2ccc3c(c2)OCO3)[C@H](OC(=O)Nc2ccc3c(c2)OCO3)[C@@H](OC)O[C@@H]1CO | 0.428 | 0.645 (inactive) | 0.473 | -0.101 | 0.3 | 1.43 | 0.405 | 1.3 | 0.0955 | 1.17 | 1.61 | 1.27 | 0.197 | 0.993 | 1.3 | 0.662 | 0.123 | 0.802 | 0.7 | -6.86 (inactive)
